Bioassay records deposited in PubChem BioAssay by National Center for Advancing Translational Sciences (NCATS).
PI4K2A inh: PI4K2A (human) kinase inhibition. purified PI4K2A, ADP-Glo luminescence, 1 h; hits give low values. hit rate 0.13% among 420,000. activity change, negative = inhibition, % at 76.9 µM. Q9BTU6. AID 1346378; in the data active means activity change below about -50%; inconclusive means mostly about -30% to -49%;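 further: -100% = wells without enzyme as full effect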
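Compounds are screened against recombinant PI4K2A using PI as substrate and ATP, the latter dispensed at 300 microM. Reactions run one hour at ambient temperature before ADP-Glo detection; full inhibition defined by wells lacking enzyme.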
POLB inh: DNA polymerase beta (human) inhibition; Pol beta primer extension/strand displacement, fluorescence kinetic; Potency, µM (doses to about 114 µM), for the others: top-dose activity change, negative = inhibition, actives largely listed as inhibitors; hit rate 1.3% among 340,000; AID 485314; further: potency means the concentration at half of the fitted maximal effect; on the % scale 0 is the no-effect control and ±100 the full control effect
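Reaction started by 50 nM substrate onto compound-treated Pol beta (10 nM, 15 min preincubation, room temperature); plates read at 0 min and 10 min. Normalized concentration-effect data fitted by four-parameter Hill equation.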
Pol kappa inh-1: inhibitors of human DNA polymerase kappa. Q9UBT6. purified Pol kappa, fluorescent DNA synthesis assay, 10 min. Potency, µM (titrated, usually from 107 µM), for inactives: at the highest dose activity, negative = inhibition, most hits filed as inhibitors. hit rate 0.53% among 400,000. AID 588579; further: potency means the concentration at half of the fitted maximal effect; on the % scale 0 is the no-effect control and ±100 the full control effect
Target sequence (Q9UBT6 whole entry, looked up): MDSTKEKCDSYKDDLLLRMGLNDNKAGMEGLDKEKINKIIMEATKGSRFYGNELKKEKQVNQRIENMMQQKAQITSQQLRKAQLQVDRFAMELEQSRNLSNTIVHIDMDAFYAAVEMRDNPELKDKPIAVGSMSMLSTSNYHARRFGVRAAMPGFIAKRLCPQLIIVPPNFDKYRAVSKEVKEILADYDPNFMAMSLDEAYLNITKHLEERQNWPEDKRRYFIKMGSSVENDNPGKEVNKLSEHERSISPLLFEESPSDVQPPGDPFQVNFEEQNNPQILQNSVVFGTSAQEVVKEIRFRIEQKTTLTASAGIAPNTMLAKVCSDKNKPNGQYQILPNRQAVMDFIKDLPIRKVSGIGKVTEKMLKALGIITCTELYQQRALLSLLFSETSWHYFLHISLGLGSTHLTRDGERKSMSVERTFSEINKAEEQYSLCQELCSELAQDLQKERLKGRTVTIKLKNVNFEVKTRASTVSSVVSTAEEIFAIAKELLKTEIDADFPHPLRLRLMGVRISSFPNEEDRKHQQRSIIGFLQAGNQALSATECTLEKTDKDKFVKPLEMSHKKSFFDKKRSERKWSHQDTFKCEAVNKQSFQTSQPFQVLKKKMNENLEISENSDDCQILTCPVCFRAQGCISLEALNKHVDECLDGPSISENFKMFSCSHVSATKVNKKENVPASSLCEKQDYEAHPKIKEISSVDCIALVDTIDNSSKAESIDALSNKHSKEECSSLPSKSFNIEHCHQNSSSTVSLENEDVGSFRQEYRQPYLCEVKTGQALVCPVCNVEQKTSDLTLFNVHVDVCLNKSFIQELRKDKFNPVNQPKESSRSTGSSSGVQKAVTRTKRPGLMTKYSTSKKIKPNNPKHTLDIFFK
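Here, compound and 10 nM enzyme are combined for 15 min at room temperature; adding 50 nM substrate (final) starts DNA synthesis, tracked by fluorescence at 0 and 10 min against buffer-only wells.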
Pol iota inh: blocks human DNA polymerase iota activity. Potency, µM (top dose mostly 115 µM), inactives show at the highest dose activity, negative = inhibition, most hits filed as inhibitors. hit rate 1% among 390,000. AID 588590. Pol iota fluorescent replication assay, 10 min. Q9UNA4; further: potency means the concentration at half of the fitted maximal effect
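Fluorescent replication assay read twice, at 0 min and 10 min after adding 50 nM (final) substrate. Enzyme (10 nM) and compounds were first incubated 15 min at room temperature; enzyme-free buffer wells were negative controls.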
Pol eta inh-1: blocks human DNA polymerase eta activity | Potency, µM (doses to about 114 µM), inactives show at the top dose activity change, negative = inhibition, most hits filed as inhibitors | hit rate 1.2% among 390,000 | recombinant Pol eta, fluorescent DNA replication assay | Q9Y253; further: potency means the concentration at half of the fitted maximal effect; on the % scale 0 is the no-effect control and ±100 the full control effect
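Pol eta (10 nM) was preincubated with compounds for 15 min at room temperature, after which fluorescent replication substrate (50 nM final) was added to start the reaction. Fluorescence was read kinetically at 0 and 10 min.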
PI5P4K alpha inh: blocks human PI5P4K alpha kinase activity. P48426. PI5P4Kalpha enzyme, ADP-Glo luminescence, 60 min; hits give low values. max response, %. hit rate 1.2% among 330,000. AID 652105; active means max response of -50% or lower; inconclusive means between -30% and -50%; inactive means -30% or higher; further: value at the top dose of about 77 µM; on the % scale 0 is the no-effect control and ±100 the full control effect
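ADP-Glo luminescence end-point read after a 60 min room-temperature kinase reaction of PI5P4Kalpha plus substrate, initiated with ATP at 5 microM final. Buffer: 0.038 M HEPES pH 7.4, EGTA, 0.1% CHAPS, 5% DMSO.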
PGK validate: validation of Trypanosoma brucei phosphoglycerate kinase inhibitors; TbPGK coupled GAPDH assay, Kinase-Glo luminescence; Potency, µM (doses to about 57.5 µM), for the others: at the highest dose activity change, negative = inhibition, hits mostly inhibitors; hit rate 79% among 500; shares compounds with Pol kappa inh-1; further: potency means the concentration at half of the fitted maximal effect; on the % scale 0 is the no-effect control and ±100 the full control effect; nearly all actives have a fitted effect of over 65% in size
Pol iota confirm: Human Pol iota inhibitor confirmatory assay | shares compounds with Pol kappa inh-1 | Pol iota primer extension, TAMRA/BHQ fluorescence | Potency, µM, actives largely listed as inhibitors | hit rate 77% among 1,500 | AID 720496; further: potency means the concentration at half of the fitted maximal effect
GALK inh confirm: confirmation of human galactokinase (GALK) inhibitors. shares compounds with Pol eta inh-1. purified GALK, Kinase-Glo ATP depletion luminescence. Potency, µM (highest dose often 115 µM), inactives show top-dose activity, negative = inhibition, actives largely listed as inhibitors. hit rate 70% among 150. AID 2015
Redox cycling: redox cycling activity in phenol red-HRP assay; shares compounds with Pol eta inh-1; Phenol red-HRP H2O2 redox cycling, absorbance 600 nm; Potency, µM (top dose mostly 115 µM), for the others: at the top dose activity change, negative = H2O2 signal, usual class: inhibitors; hit rate 40% among 150
HEK293 viability: reduces HEK-293 cell viability in GALK counter-screen | shares compounds with Pol eta inh-1 | HEK-293 viability, ATP luminescence (CellTiter-Glo), 24/48 h | Potency, µM (series often up to 46.1 µM), inactives show at the highest dose activity change, negative = cytotoxicity, actives largely listed as inhibitors | hit rate 10% among 170 | AID 2547; further: potency means the concentration at half of the fitted maximal effect; on the % scale 0 is the no-effect control and ±100 the full control effect
Pol kappa inh-2: confirmation of human DNA polymerase kappa inhibitors; shares compounds with Pol eta inh-1; purified Pol-kappa, fluorescent strand-displacement substrate; Potency, µM, most hits filed as inhibitors; hit rate 76% among 920; further: potency means the concentration at half of the fitted maximal effect
Pol eta inh-2: confirmation of human DNA polymerase eta inhibitors; shares compounds with Pol eta inh-1; Potency, µM, usual class: inhibitors; hit rate 64% among 2,600; AID 720502; Pol eta primer extension, TAMRA/BHQ fluorescence, 10 min; further: potency means the concentration at half of the fitted maximal effect
* marks the source's active call; other numbers are inactive results; i = inactive; ? = inconclusive; / = no result shown; ! = repeats disagree; [ ] = remark or other dose. A selection: hits, their analogues and other compounds. The true share with any hit is near 2.8%. Unless noted, the call rests on the fitted dose curve; in most records, active means well fitted curve in the direction sought with a large enough effect; inconclusive means small, poorly fitted or top-dose-only effect, or another doubt; inactive means no such curve, though single readings can be large; an effect the other way counts as inactive or inconclusive.

SMILES | PI4K2A inh | POLB inh | Pol kappa inh-1 | Pol iota inh | Pol eta inh-1 | PI5P4K alpha inh | Pol iota confirm | Pol eta inh-2 | others
CC1(C)OC(c2ccccc2)=C/C(=C/C=C2C(=O)NC(=S)NC2=O)O1 | -10 | 50µM* | ? | ? | ? | ? | 67* | 76*
O=C(N[C@@H]1N=C(c2ccccc2F)c2cccc3c2N(CC3)C1=O)c1cc2ccccc2[nH]1 | 1 | / | / | / | / | / | / | /
CCCCn1c(NC(=O)c2ccc(Br)o2)c(C(=O)OCC)c2nc3ccccc3nc21 | -8 | ? | -10% | ? | 22µM* | 1 | 42* | 19*
O=c1[nH]c(=S)[nH]c(O)c1N=Nc1ccc(S(=O)(=O)N2CCOCC2)cc1 | -18 | ? | 3% | ? | 50µM* | -55* | / | /
Cn1cccc1/C=C1/C(=O)NC(=S)N(Cc2ccc(F)cc2)C1=O | 32 | ? | ? | 20µM* | 13µM* | -94* | 21* | 11*
COc1ccc(S(=O)(=O)Nc2ccccc2OC)cc1N=Nc1c(O)[nH]c(=S)[nH]c1=O | -11 | / | ? | ? | 22µM* | -16 | 42* | ? | Pol kappa inh-2=42*
O=C1NC(=S)NC(=O)C1=Cc1c(Cl)cccc1Cl | -3 | / | -13% | 17% | -4% | ? | / | /
COc1cccc2c1C(=O)c1c(O)c3c(c(O)c1C2=O)CC(O)(C(C)=NO)CC3OC1CC(N)C(O)C(C)O1 (stereo unspecified) | -12 | / | ? | 79µM* | 18µM* | 1 | 21* | 43*
NC1(c2ccccc2)CCCCC1 | i | / | / | / | / | / | / | /
O=c1c(O)c(-c2ccc(O)c(O)c2)oc2cc(O)cc(O)c12 | -2 | 0.2µM* | 0.95µM* | 0.56µM* | 0.71µM* | -84* | 15* | 12* | PGK validate=?;GALK inh confirm=42µM*;Redox cycling=-2%;HEK293 viability=?;Pol kappa inh-2=3*
CN1C(=O)NC(=O)/C(=C/c2ccc([N+](=O)[O-])o2)C1=O | ? | 32µM* | 22µM* | ? | 3.5µM* | -82* | 6* | 4.3* | PGK validate=2.6µM*
COc1ccc(CN2C(=O)NC(=O)/C(=C/c3ccoc3)C2=O)cc1 | -17 | 10µM* | 20µM* | 10µM* | 20µM* | -71* | 19* | 27* | PGK validate=4.6µM*
C=CCC1(CC)C(=O)NC(=S)NC1=O | 8 | / | -13% | 10% | -10% | -2 | / | /
CC(=O)Nc1ccc(N=Cc2c(O)n(Cc3ccco3)c(=O)[nH]c2=O)cc1 | -22 | 25µM* | ? | 45µM* | ? | ? | 60* | 76* | Pol kappa inh-2=?
CN(C)[C@@H]1C(=O)C(C(N)=O)=C(O)[C@@]2(O)C(=O)C3=C(O)c4c(O)cccc4[C@@](C)(O)C3[C@H](O)C12 (stereo partly specified) | -26 | / | 8.9µM*! | 13µM* | 32µM*! | -88*! | ? | /
C=CCN1C(=O)NC(=O)/C(=C/c2ccoc2)C1=O | -6 | 28µM* | 45µM* | 20µM* | 10µM* | -69* | 21* | 17*
N/C(=N\N=C/c1ccc(-c2ccc(O)c(C(=O)O)c2)o1)N[N+](=O)[O-] | -12 | 3.5µM* | 8.9µM* | 3.5µM* | 4.5µM* | / | 3* | 4.3* | PGK validate=6.5µM*;Pol kappa inh-2=3*
CNCC(N)C(=O)O (stereo unspecified) | / | / | 14%[60.1 µM] | / | / | / | / | /
CN1/C(=C\C=C2C(=O)NC(=S)NC2=O)C(C)(C)c2ccccc21 | -2 | ? | 52% | -9% | 79µM* | -17 | ? | 85* | Pol kappa inh-2=60*
CC(C)=CCN1CC[C@@]2(C)c3cc(O)ccc3C[C@@H]1[C@@H]2C | i | / | / | / | / | / | / | /
CCCCOc1ccc(C(=O)NCCc2csc(-c3ccc(OC)cc3)n2)cc1 | -1 | -18% | -6%[60.1 µM] | ? | 1% | / | / | /
CCC1CN2CCC1CC2C(O)c1ccnc2ccc(OC)cc12 (stereo unspecified) | / | / | -3%[60.1 µM] | / | / | / | / | /
c1ccc(N2CCN(c3ccccc3)CC2)cc1 | / | / | -4% | 3% | / | / | / | /
O=C1C=C(N2CC2)c2ccccc2C1=O | ? | / | / | / | 8.9µM* | -66* | 47* | 30*
C=CCN1C[C@H](C)N([C@H](c2ccc(C(=O)N(CC)CC)cc2)c2cccc(O)c2)C[C@H]1C | / | / | -11%[19.4 µM] | / | / | / | / | /
Cc1ccc(/C=C2/C(=O)NC(=O)N(C)C2=O)cc1 | -20 | 24% | -3% | 59% | -5% | -2 | / | /
COC(=O)C[C@@](O)(CCC(C)(C)O)C(=O)O[C@@H]1C(OC)=C[C@]23CCCN2CCc2cc4c(cc2[C@@H]13)OCO4 | / | / | 13%[60.1 µM] | / | / | / | / | /
Cc1ccc(N2C(=O)NC(=O)/C(=C/c3ccoc3)C2=O)cc1 | -24 | ? | 22µM* | 7.9µM* | 3.2µM* | -83* | 12* | 17* | PGK validate=0.92µM*
N.N.N.N.N.N.N.N.N.N.N.N.N.N.O.O.[Cl-].[Cl-].[Cl-].[Cl-].[Cl-].[Cl-].[Ru].[Ru].[Ru] | / | 5.6µM* | / | 8.9µM* | 25µM* | / | / | /
CN1C(=O)C(Cc2ccc(OCc3ccccc3)cc2)C(=O)N(C)C1=O | -11 | -1% | 7% | 44% | -6% | -6 | / | /
